LmPK inhibitor: inhibitors of Leishmania mexicana pyruvate kinase; Q27686; purified LmPK, Kinase-Glo ATP luminescence, 1 h; Potency, µM (top dose mostly 57.5 µM), without a hit: at the highest dose activity change, negative = inhibition, usual class: inhibitors; actives 0.37% (n = 290,000); AID 1721; note: potency is the fitted concentration of half-maximal effect; % is set by controls: 0 for no effect and ±100 for the full control effect
Target sequence (Q27686 whole entry, looked up): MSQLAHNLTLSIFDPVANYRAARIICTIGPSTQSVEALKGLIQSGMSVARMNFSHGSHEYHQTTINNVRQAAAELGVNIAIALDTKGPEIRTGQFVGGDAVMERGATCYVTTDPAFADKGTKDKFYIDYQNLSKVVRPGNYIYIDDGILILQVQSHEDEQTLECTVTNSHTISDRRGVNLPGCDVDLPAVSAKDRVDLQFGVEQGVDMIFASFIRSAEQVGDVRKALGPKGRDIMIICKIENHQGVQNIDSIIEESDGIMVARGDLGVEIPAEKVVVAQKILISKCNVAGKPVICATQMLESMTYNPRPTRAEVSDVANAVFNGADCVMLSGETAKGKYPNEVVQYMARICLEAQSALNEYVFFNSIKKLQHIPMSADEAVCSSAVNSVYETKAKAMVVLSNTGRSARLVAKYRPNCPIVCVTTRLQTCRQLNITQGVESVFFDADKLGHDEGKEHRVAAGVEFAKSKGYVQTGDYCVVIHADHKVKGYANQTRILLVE
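Kinase-Glo luminescence read after 1 h RT reaction of 0.1 nM LmPK with 0.5 mM PEP and 0.1 mM ADP. Activity scaled between uninhibited and enzyme-free controls.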
Sm TGR inh: S. mansoni TGR enzyme inhibition; Q962Y6; purified TGR, DTNB reduction, TNB absorbance 405 nm; Potency, µM (doses to about 114 µM), for inactives: top-dose activity change, negative = inhibition, hits mostly inhibitors; actives 3% (n = 360,000); note: potency is the fitted concentration of half-maximal effect; % is set by controls: 0 for no effect and ±100 for the full control effect; nearly all actives have a fitted effect of over 60% in size
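First, TGR (20 nM dispensed) and NADPH were mixed with compound. Second, a 15 min room-temperature incubation followed. Third, further NADPH and then DTNB were added to start the reaction. Finally, TNB absorbance was monitored kinetically.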
Shiga inhibitor: blocks Shiga toxin action in Vero cells; Vero cells, Shiga toxin protein synthesis inhibition reporter; inhibition, % at 38.7 µM; actives 9.2% (n = 290,000); AID 2315; in the data active = inhibition mostly above about 28%, no sharp cut-off; inactive = mostly below about 43%; note: 0% is about no effect
CHX counter: affects cycloheximide protein synthesis inhibition readout, counter-screen. cell reporter, cycloheximide protein synthesis inhibition counterscreen. max response, %. actives 12% (n = 300,000). AID 2314; in the data active = max response mostly above about 13%, no sharp cut-off; inactive = mostly below about 14%; note: read at 38.3 µM for the half of the compounds with a filed dose; 0% is about no effect
TbPYK inhibitor: blocks Trypanosoma brucei pyruvate kinase | TbPYK enzyme, Kinase-Glo Plus ATP luminescence, 45 min | AID 624173 | actives 0.12% (n = 410,000) | Potency, µM (doses to about 76.8 µM), for inactives: top-dose activity, negative = inhibition, hits mostly inhibitors; note: potency is the fitted concentration of half-maximal effect; % is set by controls: 0 for no effect and ±100 for the full control effect; nearly all actives have a fitted effect of over 50% in size
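In this concentration-response screen, enzyme-free wells defined baseline while DMSO plates tracked drift. Each reaction combined TbPYK, substrate, compound and 130 uM ADP for 45 min at room temperature. Kinase-Glo Plus luminescence gave the signal.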
FBPA Giardia inh: inhibitors of Giardia lamblia fructose-1,6-bisphosphate aldolase. A8B2U2. purified Giardia FBPA. Potency, µM (titrated, usually from 59.6 µM), for the others: at the highest dose activity, negative = inhibition, most hits filed as inhibitors. actives 0.71% (n = 290,000). AID 2451; note: potency is the fitted concentration of half-maximal effect; % is set by controls: 0 for no effect and ±100 for the full control effect; nearly all actives have a fitted effect of over 55% in size
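40 nM FBPA preincubated 10 min at RT with compound (up to 57.5 uM final), then substrate plus GAPDH/TPI/NAD/arsenate coupling and diaphorase/resazurin added. Fluorescence read after 20 min at RT, 525/598 nm.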
* marks the source's active call; other numbers are inactive results; u = inconclusive; x = no result shown; [ ] = another dose, or the depositor's remark. Many of the other results were omitted from the sample, so hits are more common in it than they were. Unless noted, calls come from the whole dose curve; as a rule, active = well fitted curve in the direction sought with a large enough effect; inconclusive = small, poorly fitted or top-dose-only effect, or another doubt; inactive = no such curve, though single readings can be large; an effect the other way counts as inactive or inconclusive.

SMILES	LmPK inhibitor	Sm TGR inh	Shiga inhibitor	CHX counter	TbPYK inhibitor	FBPA Giardia inh
CC(=O)Nc1ccc(N=Nc2ccccc2)cc1[N+](=O)[O-]	x	x	x	x	1%	x
COc1ccc(N(CC(=O)NCc2ccc3c(c2)OCO3)C(=O)c2csnn2)cc1	2%	6%	35	9	-1%	x
Cc1cccc(NC(=O)/C(C#N)=C/c2ccc(Cl)cc2)n1	-4%	3%	13	1	-3%	-4%
Cc1ccc(NC(=O)OCc2cn(-c3ccc(Cl)cc3)nn2)cc1	2%	0%	3	-1	2%	0%
Cc1ccccc1/C=C/C12NC(=O)CN1c1ccccc1C2(C)C (configuration not stated)	2%	8%	63	24*	-5%	-5%
COc1ccc(NCC(=O)N/N=C2\CCc3ccccc32)cc1	2%	-5%	66*	29*	5%	-25%
O=C(/C=C/Sc1ccccc1)c1ccccc1	u	10µM*	182*	140*	8%	-3%
Nc1nc(-c2ccccn2)nc(N)c1Cc1ccc(Cl)cc1Cl	11%	1%	56*	37*	3%	-4%
CSc1ccc(Cl)c(C(=O)Nc2nccs2)c1	-1%	-5%	-4	-5	11%	0%
CC1(C)Cc2c(cnn2-c2ccc(F)cc2)C(NC(=O)CCN2CCCCC2=O)C1 (configuration not stated)	-10%	6%	29	9	5%	x
N/C(=N\OC(=O)CC1CCCCC1)c1ccc(Br)cc1	-1%	u	22	12	-6%	x
CO[C@@H]1COC(=O)[C@@H](CCSC)NC(=O)C/C=C\[C@@H](C)COC(=O)[C@H](C)NC(=O)C/C=C\[C@H]1C	x	x	x	x	x	3%[12.9 µM]
O=C1NC(=O)C(=Cc2ccc(-c3ccc(Cl)cc3)o2)C(=O)N1	-5%	u	0	1	u	3%
CCC(C)NC(=O)c1ccc(Cn2c(=O)c3cccn3c3cccnc32)cc1 (configuration not stated)	x	7%	x	x	-10%	x
O=C(O)CCn1c(SCCOc2ccccc2)nc2ccccc21	-4%	4%	x	14*	-7%	7%
CC(C)c1ccc(NC(=O)C2CC2c2ccccc2)cc1 (configuration not stated)	-6%	15%	18	18*	0%	5%
CCOC(=O)c1c(C)[nH]c(CCC(=O)Nc2ccccc2C(=O)OC)c1C	x	0%	x	x	-2%	x
COCCN(CCOC)c1nc(-c2ccc(C)cc2)nc2ccccc12	0%	-20%	73*	13*	3%	-7%
COc1ccc(-c2nc(SCc3cc(=O)c4cc(C)ccc4[nH]3)n[nH]2)cc1	x	-6%	x	x	-8%	x
CC(C)Oc1ccc(/C=N/NC(N)=S)cc1	1%	0%	67*	61*	-10%	u
O=C1c2ccc(-c3nc4ccccc4o3)cc2C(=O)N1Cc1ccccc1	x	x	x	x	2%	x
COc1cc(C(=O)NCC(=O)Nc2c(C)cccc2C)ccc1OCC(=O)N1CCOCC1	x	x	x	x	1%	x
CCCCSCCCNC(=O)C1CCN(Cc2nc(-c3ccc(CC)cc3)oc2C)CC1	x	6%	x	x	2%	x
COc1ccc(-c2cc(C(=O)Nc3ccc(S(=O)(=O)Nc4ncccn4)cc3)c3ccccc3n2)cc1	3%	0%	-4	2	0%	2%
O=[N+]([O-])c1cccc(/C=N/NC2=NCCCCC2)c1	-1%	-3%	62*	36*	-3%	4%
SMILES	LmPK inhibitor	Sm TGR inh	Shiga inhibitor	CHX counter	TbPYK inhibitor	FBPA Giardia inh
CCCNC(=O)C(=O)NCCC1=CCCCC1	-6%	28%	15	15	4%	4%
N#CC(C#N)=C1C=CC=CN1/C(=C\c1ccco1)C(=O)c1ccc(Br)cc1	0%	2.2µM*	-16	-11	u	-15%
CCCS(=O)(=O)NC(=O)C1(C)CCN(C(=O)c2nc(C)oc2C)C1 (configuration not stated)	x	x	x	x	1%	x
O=C(COc1ccccc1)Nc1ccc2[nH]ncc2c1	2%	-8%	-3	-1	2%	8%
N/C(=N\OC(=O)c1cccc(F)c1)c1ccccc1	16µM*	13%	93*	88*	-25%	-1%
COc1cc(OC)nc(NC(=O)CSc2nc3ccccc3[nH]2)n1	-9%	5%	12	13	4%	-14%
O=C(O)c1ccc(/C=N/Nc2cccc(C(F)(F)F)c2)cc1	2%	-5%	120*	56*	-1%	18%
CNc1ncc(C(=O)C(C)(C)C)s1	-3%	0%	41	15	-4%	6%
Cc1nc(C)c(-c2csc(NCc3ccccc3)n2)s1	9%	1%	31	33*	5%	-15%
CCc1ccc(-c2nc(CSCC(=O)NC3CC3)c(C)o2)cc1	-11%	-15%	18	33	-3%	-3%
CCN(C)c1ccc(/C=N\n2nnnc2N)cc1	-4%	-4%	65*	29*	-6%	-5%
CC(=O)c1ccc(N2CCN(C(=O)c3cn(C)c(=O)c4c3c3ccccc3n4C)CC2)cc1	x	0%	x	x	0%	x
O=C(CSc1c2c(nc3ccccc13)CCC2)Nc1ccc(F)cc1F	x	1%	x	x	1%	x
CC1(c2nnc(Cc3ccccc3)o2)CC(c2ccncc2)=NO1 (configuration not stated)	x	x	x	x	-4%	x
CCSc1nnc(NC(=O)c2ccco2)s1	-11%	2%	27*	23*	-10%	-6%
COc1ccc(C(=O)N/N=C(\C)CC(=O)Nc2ccc3ccccc3c2)c(OC)c1	-1%	-1%	15	13*	-10%	x
CC1(C)C(CSc2nc3ccccc3[nH]2)C1(Cl)Cl (configuration not stated)	5%	3%	72*	27	5%	-7%
O=Cc1cn(CCOc2ccccc2F)c2ccccc12	-7%	0%	49*	25*	-8%	0%
CCN1C(=O)c2ccc(C(=O)Nc3ccc(O)cc3C)cc2C1=O	0%	2%	-19	6	-11%	4%
O=C(c1cccs1)c1coc2ccc(O)cc12	-3%	7%	81*	75*	-2%	3%
CC(C)c1ccc(OCc2ccc(C(=O)N(C)C)o2)cc1	0%	-14%	151*	65*	0%	-3%
Cc1cc(=S)n(-c2ccccc2)n1C	0%	6%	39*	16	-20%	u
Fc1cccc(Cl)c1-c1nnc2ccc3ccccc3n12	5%	-11%	35*	37*	-3%	u
O=C1C=C(c2ccc(OC(F)(F)F)cc2)C[C@@H](c2ccc(Cl)cc2)C1	x	-10%	x	x	1%	x
O=C(NCc1ccccc1)c1ccc(/C=N/O)nc1	-4%	4%	-8	-1	9%	2%
Nc1nc2c(ncn2C2OC(COC(=O)c3ccccc3)C(OC(=O)c3ccccc3)C2OC(=O)c2ccccc2)c(=O)[nH]1 (configuration not stated)	x	x	x	x	x	-6%

High-throughput results deposited in PubChem by National Center for Advancing Translational Sciences (NCATS).
